{
  "source": "PubChem BioAssay (NCATS)",
  "key": {"[1]": {"molecular_target": "Glutathione peroxidase 1 (Homo sapiens) (UniProt P07203)", "sequence (P07203 whole entry, looked up)": "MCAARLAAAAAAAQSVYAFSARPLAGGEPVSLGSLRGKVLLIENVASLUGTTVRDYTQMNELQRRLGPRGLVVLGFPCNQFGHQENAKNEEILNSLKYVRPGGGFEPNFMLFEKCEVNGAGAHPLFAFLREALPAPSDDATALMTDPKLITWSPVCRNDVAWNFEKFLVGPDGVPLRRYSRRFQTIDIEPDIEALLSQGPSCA", "test": "Primary qHTS Assay for Inhibitors of Recombinant Selenoprotein Glutathione Peroxidase 1 (GPX1) (AID 1845191); note: nearly all actives have a fitted effect of over 65% in size", "method_in_brief": "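GPX1 10 nM, GR 100 nM, GSH 1 mM, NADPH 0.5 mM, CHP 0.5 mM (final). 30-min cpd preincubation, RT. Ex340/Em450 read t=0, t=15 min.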"}, "[2]": {"molecular_target": "Phospholipid hydroperoxide glutathione peroxidase GPX4 (Homo sapiens) (UniProt P36969)", "sequence (P36969 whole entry, looked up)": "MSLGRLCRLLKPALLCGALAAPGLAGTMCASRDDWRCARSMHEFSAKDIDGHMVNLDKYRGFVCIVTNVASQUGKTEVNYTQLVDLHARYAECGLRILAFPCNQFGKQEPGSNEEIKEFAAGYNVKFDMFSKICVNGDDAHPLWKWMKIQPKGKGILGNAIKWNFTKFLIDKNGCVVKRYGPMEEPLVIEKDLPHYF", "test": "Primary qHTS Assay for Inhibitors of Recombinant Selenoprotein Glutathione Peroxidase 4 (GPX4) (AID 1845192); note: nearly all actives have a fitted effect of over 65% in size", "method_in_brief": "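qHTS, GR-coupled: GPX4 200 nM + cpd 30 min RT → GSH 1 mM, NADPH 0.5 mM, GR 100 nM → CHP 0.5 mM start; fluor 340/450 at t0 and t15 min; no-enzyme wells as control.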"}, "[3]": {"molecular_target": "Luciferin 4-monooxygenase (Photinus pyralis) (UniProt P08659)", "test": "Primary firefly luciferase (FLuc) qHTS assay for identification of artifact compounds. (AID 1845220); note: nearly all actives have a fitted effect of over 60% in size; note: potency is the fitted concentration of half-maximal effect", "method_in_brief": "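qHTS, 15 min compound preincubation with substrate (10 uM luciferin, 10 uM ATP) at RT, then 10 nM FLuc; 5 min; luminescence; % inhibition vs no-enzyme/DMSO controls, 4-parameter Hill fit.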"}, "[4]": {"tested_on": "Nanoluciferase (engineered Oplophorus gracilirostris luciferase)", "test": "Primary Nanoluciferase (NLuc) qHTS assay for identification of artifact compounds. (AID 1845222); note: series mostly up to about 54 µM", "method_in_brief": "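Luminescence read-out of secreted NLuc in S16 cell conditioned medium (1:55); compounds tested with 15 min RT preincubation, then Nano-Glo substrate 1:100, 5 min. % inhibition vs no-enzyme and DMSO controls, 4-parameter Hill fit.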"}, "[5]": {"test": "Primary redox qHTS assay for identification of artifact compounds. (AID 1845223)", "method_in_brief": "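Redox-cycling detection via DTT (250 uM final) oxidation coupled to Amplex Red (25 uM)/HRP (250 mU/mL) in HBSS. 15 min preincubation plus 30 min after DTT, room temperature. Ex/Em 525/598 nm; 4-parameter Hill fit against DMSO and 10 uM DA3003.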"}},
  "note": "Records with an inconclusive call do not appear. Entries that show only a call come without a potency. Active and inactive are the calls of the source. Calls come from the whole dose curve; as a rule, active = well fitted curve in the direction sought with a large enough effect; inconclusive = small, poorly fitted or top-dose-only effect, or another doubt; inactive = no such curve, though single readings can be large; an effect the other way counts as inactive or inconclusive.",
  "data": [
    {"smiles": "C=C1/C(=C/C=C2\\CCC[C@]3(C)[C@@H]([C@H](C)/C=C/[C@@H](C)C(C)C)CC[C@@H]23)C[C@@H](O)C[C@@H]1O", "values": [
      {"measurement": "Potency", "setting": "[1]", "value": "inactive"},
      {"measurement": "Potency", "setting": "[2]", "value": "inactive"},
      {"measurement": "Potency", "setting": "[3]", "value": "inactive"},
      {"measurement": "Potency", "setting": "[4]", "value": "inactive"},
      {"measurement": "Potency", "setting": "[5]", "value": "inactive"}
    ]},
    {"smiles": "CCC(C)/C=C(C)/C=C/C1=CC2=C(Cl)C(=O)C(C)(OC(C)=O)C(=O)C2(O)C(OC)O1", "note": "(stereo not given)", "values": [
      {"measurement": "Potency", "setting": "[1]", "value": "inactive"},
      {"measurement": "Potency", "setting": "[2]", "value": "inactive"},
      {"measurement": "Potency", "setting": "[3]", "value": "inactive"},
      {"measurement": "Potency", "setting": "[4]", "value": "inactive"},
      {"measurement": "Potency", "setting": "[5]", "value": "inactive"}
    ]},
    {"smiles": "N#Cc1cc(-c2ccnc(Nc3ccc(N4CCOCC4)cc3)n2)ccc1OC1CCOCC1", "values": [
      {"measurement": "Potency", "setting": "[1]", "value": "inactive"},
      {"measurement": "Potency", "setting": "[2]", "value": "inactive"},
      {"measurement": "Potency", "setting": "[3]", "value": "inactive"},
      {"measurement": "Potency", "setting": "[4]", "value": "inactive"},
      {"measurement": "Potency", "setting": "[5]", "value": "inactive"}
    ]},
    {"smiles": "CC1(C)SCCN(S(=O)(=O)c2ccc(Oc3ccncc3)cc2)[C@H]1C(=O)NO", "values": [
      {"measurement": "Potency", "setting": "[1]", "value": "inactive"},
      {"measurement": "Potency", "setting": "[2]", "value": "inactive"},
      {"measurement": "Potency", "setting": "[3]", "value": "inactive"},
      {"measurement": "Potency", "setting": "[4]", "value": "inactive"},
      {"measurement": "Potency", "setting": "[5]", "value": "inactive"}
    ]},
    {"smiles": "O=C(Nc1cccc([N+](=O)[O-])c1)c1cccc(S(=O)(=O)N2CCCCCC2)c1", "values": [
      {"measurement": "Potency", "setting": "[1]", "value": "inactive"},
      {"measurement": "Potency", "setting": "[2]", "value": "inactive"},
      {"measurement": "Potency", "setting": "[3]", "value": "inactive"},
      {"measurement": "Potency", "setting": "[4]", "value": "inactive"},
      {"measurement": "Potency", "setting": "[5]", "value": "inactive"}
    ]},
    {"smiles": "O=C(NC1CCN(CCCCC2(C(=O)NCC(F)(F)F)c3ccccc3-c3ccccc32)CC1)c1ccccc1-c1ccc(C(F)(F)F)cc1", "values": [
      {"measurement": "Potency", "setting": "[1]", "value": "inactive"},
      {"measurement": "Potency", "setting": "[2]", "value": "inactive"},
      {"measurement": "Potency", "setting": "[3]", "value": "inactive"},
      {"measurement": "Potency", "setting": "[4]", "value": "inactive"},
      {"measurement": "Potency", "setting": "[5]", "value": "inactive"}
    ]},
    {"smiles": "C=CC(=O)N1CCC[C@@H](n2nc(-c3cccc(C(=O)Nc4ccc(C(C)C)c(C)c4)c3)c3c(N)ncnc32)C1", "values": [
      {"measurement": "Potency", "setting": "[1]", "value": "inactive"},
      {"measurement": "Potency", "setting": "[2]", "value": "inactive"},
      {"measurement": "Potency", "setting": "[3]", "value": "6.75 µM (active)"},
      {"measurement": "Potency", "setting": "[4]", "value": "inactive"},
      {"measurement": "Potency", "setting": "[5]", "value": "inactive"}
    ]},
    {"smiles": "CC[C@@H](C)[C@@H]1OC2(C=C[C@H]1C)C[C@@H]1C[C@H](C/C=C(\\C)[C@H](O[C@H]3C[C@H](OC)[C@H](O[C@H]4C[C@H](OC)[C@H](NC(C)=O)[C@H](C)O4)[C@H](C)O3)[C@H](C)/C=C/C=C3\\CO[C@H]4[C@H](O)C(C)=C[C@@H](C(=O)O1)[C@@]34O)O2", "note": "(stereo not given in full)", "values": [
      {"measurement": "Potency", "setting": "[1]", "value": "inactive"},
      {"measurement": "Potency", "setting": "[2]", "value": "inactive"},
      {"measurement": "Potency", "setting": "[3]", "value": "inactive"},
      {"measurement": "Potency", "setting": "[4]", "value": "inactive"},
      {"measurement": "Potency", "setting": "[5]", "value": "inactive"}
    ]},
    {"smiles": "C/C1=C\\CCC2=CC(OC2=O)C(C)(C)/C=C/C1=O", "note": "(stereo not given)", "values": [
      {"measurement": "Potency", "setting": "[1]", "value": "inactive"},
      {"measurement": "Potency", "setting": "[2]", "value": "inactive"},
      {"measurement": "Potency", "setting": "[3]", "value": "inactive"},
      {"measurement": "Potency", "setting": "[4]", "value": "inactive"},
      {"measurement": "Potency", "setting": "[5]", "value": "inactive"}
    ]},
    {"smiles": "C=C1C(=O)OC2C=C(C)CC/C=C(\\CO)CC(O)C12", "note": "(stereo not given)", "values": [
      {"measurement": "Potency", "setting": "[1]", "value": "inactive"},
      {"measurement": "Potency", "setting": "[2]", "value": "inactive"},
      {"measurement": "Potency", "setting": "[3]", "value": "inactive"},
      {"measurement": "Potency", "setting": "[4]", "value": "inactive"},
      {"measurement": "Potency", "setting": "[5]", "value": "inactive"}
    ]},
    {"smiles": "COC(=O)c1ccc2c(c1)nc(NC(=O)c1ccccc1)n2CCCc1ccccc1", "values": [
      {"measurement": "Potency", "setting": "[1]", "value": "inactive"},
      {"measurement": "Potency", "setting": "[2]", "value": "inactive"},
      {"measurement": "Potency", "setting": "[3]", "value": "inactive"},
      {"measurement": "Potency", "setting": "[4]", "value": "inactive"},
      {"measurement": "Potency", "setting": "[5]", "value": "inactive"}
    ]}
  ]
}
